The text below walks through data of PubChem BioAssay.

Test [1] deals with Human papillomavirus type 1a protein E7 (residues 44-93). Kind of test: small molecules binding HPV E7 44-93 – biochemical, small-molecule microarray, residues 44-93, 635 nm fluorescence, primary screen (AID 1108).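 Note: E7 fragment applied at 1 µg/mL in TBST for 1 h at 4 C; score combines spot fluorescence with its signal to noise ratio.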 The following applies: fluorescence 635 nm, higher = more signal.
Test [2] in a line: hepatitis C replication reporter changes, two-sided – Huh7 cells, luciferase reporter, HCV replication inhibitor project, primary screen (AID 1109).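 Note: huh7 hepatoma cells harbouring a luciferase neomycin HCV replicon reporter; luciferase luminescence as measure of HCV replicon replication; test concentration not given here.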 The following applies: Huh7 HCV replicon luciferase reporter, 48 h; higher = more signal.
Test [3] has as its target Left-right determination factor 2 (Homo sapiens) (UniProt O00292). Kind of test: small molecules binding LEFTY2 protein – biochemical, small-molecule microarray, 635 nm fluorescence scan, primary screen (AID 1110). The following applies: higher = more signal.
Test [4] deals with Calmodulin-1 (Homo sapiens) (UniProt P0DP23). Kind of test: small molecules binding calmodulin-1 with EGTA – biochemical, small-molecule microarray, Cy5-labelled CALM1, profiling panel (AID 1111).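 Note: labelled calmodulin applied in Tris saline Tween buffer holding calcium plus EGTA and DTT.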 As to conditions: Cy5-CALM1 binding fluorescence, higher = more signal.
For test [5] the target is unchanged. Kind of test: small molecules binding Ca-loaded calmodulin-1 – biochemical, small-molecule microarray, Cy5-labelled CALM1, plus calcium, artefact control for SMM control-protein annotation, profiling panel (AID 1112).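 Note: score merges spot fluorescence with signal to noise from triplicate slides.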 As to conditions: Cy5-CALM1 binding fluorescence, higher = more signal.
A short description of test [6]: probe aWnt5a binding to arrayed compounds – biochemical, biotinylated probe, 635/667 nm fluorescence, primary screen (AID 1113).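 Note: score merges 667 nm fluorescence intensity with signal-to-noise per printed feature.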 The following applies: small-molecule microarray, higher = more signal.
Test [7] can be described thus: probe aShh binding to arrayed compounds – biochemical, biotinylated probe, 635/667 nm fluorescence, primary screen (AID 1114).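 Note: probe is biotin-labelled aShh protein from a stem cell growth factor screen; measures binding of labelled protein to compounds printed on the slide; score merges feature fluorescence at 667 nm with signal-to-noise.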 As to conditions: small-molecule microarray, higher = more signal.
Test [8] is described as follows: probe aNog binding to arrayed compounds – biochemical, biotinylated probe, 635/667 nm fluorescence, primary screen (AID 1115).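 Note: probe is biotinylated aNog protein used at 0.15 µg/mL for 1 h at 4 C; z-score combines 667 nm fluorescence of each spot with its signal to noise.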 The following applies: small-molecule microarray, higher = more signal.
The target in test [9] is Torsin-1A-interacting protein 1 (Homo sapiens) (UniProt Q5JTV8). Kind of test: compound microarray binding of lysate hLAP1 – cell lysate, small-molecule microarray, COS7 lysate, 635/667 nm fluorescence, primary screen (AID 1116). The following applies: 635 nm fluorescence, higher = more signal.
Torsin-1A-interacting protein 1 (Homo sapiens), sequence (Q5JTV8 whole entry, looked up): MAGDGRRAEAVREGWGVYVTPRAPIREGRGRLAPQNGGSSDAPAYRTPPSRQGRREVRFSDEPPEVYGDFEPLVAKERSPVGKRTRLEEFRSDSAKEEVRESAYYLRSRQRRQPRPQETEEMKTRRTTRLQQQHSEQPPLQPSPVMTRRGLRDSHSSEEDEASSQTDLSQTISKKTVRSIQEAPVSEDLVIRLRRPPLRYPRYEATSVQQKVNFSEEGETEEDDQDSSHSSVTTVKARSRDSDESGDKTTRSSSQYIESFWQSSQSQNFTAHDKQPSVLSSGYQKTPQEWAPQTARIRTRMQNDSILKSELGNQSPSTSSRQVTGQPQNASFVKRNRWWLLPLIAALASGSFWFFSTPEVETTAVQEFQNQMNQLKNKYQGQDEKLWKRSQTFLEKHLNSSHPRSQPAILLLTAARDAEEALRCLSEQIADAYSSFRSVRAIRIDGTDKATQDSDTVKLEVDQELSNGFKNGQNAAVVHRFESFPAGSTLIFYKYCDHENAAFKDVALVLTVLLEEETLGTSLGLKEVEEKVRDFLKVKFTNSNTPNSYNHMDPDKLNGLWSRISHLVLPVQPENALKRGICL
Test [10] addresses Alpha-bungarotoxin (Bungarus multicinctus) (UniProt P60615). Kind of test: compounds binding labelled alpha-BTX control protein – biochemical, small-molecule microarray, Alexa647 label, 635/667 nm fluorescence, artefact control for SMM control protein annotation, profiling panel (AID 1117). The following applies: alpha-BTX-A647 binding fluorescence, higher = more signal.
The next test addresses Albumin (Bos taurus) (UniProt P02769). Kind of test: compounds binding labelled BSA control protein – biochemical, small-molecule microarray, Alexa647 label, 635/667 nm fluorescence, artefact control for SMM control protein annotation, profiling panel (AID 1118).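 Note: score merges 667 nm emission intensity and signal-to-noise per printed compound spot.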 The following applies: BSA-A647 binding, fluorescence 635 nm, higher = more signal.
A short description of test [11]: probe aXIP binding to arrayed compounds – biochemical, NeuroSMM set, 635/667 nm fluorescence, primary screen (AID 1119).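 Note: probe is the protein aXip251-270 applied at 1 µg/mL to compound-printed slides; binding of probe to printed compounds measured as 667 nm fluorescence plus signal to noise.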 The following applies: small-molecule microarray, higher = more signal, called active from +8 up or from −8 down.
Test [12] in a line: probe aNOTCH3 binding on compound microarray – biochemical, small-molecule microarray, 635/667 nm fluorescence, primary screen (AID 1120).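 Note: probe is a biotin-tagged antibody raised against NOTCH3 rather than NOTCH3 protein; score merges spot fluorescence near 667 nm with spot signal to noise.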 The following applies: higher = more signal.
A short description of test [13]: probe aNOTCH2 binding on compound microarray – biochemical, small-molecule microarray, 635/667 nm fluorescence, primary screen (AID 1121).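 Note: score merges feature fluorescence read at 667 nm with its signal to noise.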 The following applies: higher = more signal.
The target of test [14] is Carbonic anhydrase 2 (Homo sapiens) (UniProt P00918). Kind of test: compounds binding carbonic anhydrase 2 – biochemical, small-molecule microarray, Alexa647-labelled CAII, profiling panel (AID 1122). The following applies: CAII-A647 binding fluorescence, higher = more signal.
Test [15] is described as follows: COS7 lysate on small-molecule microarray, probe aHis, 635 nm (AID 1123).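 Note: z-score combines 667nm fluorescence intensity with signal-to-noise per printed compound spot.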 As to conditions: COS7 cell lysate, fluorescence, higher = more signal.
The nature of test [16]: probe aLAP1 signal on lysate-treated microarray – cell lysate, small-molecule microarray, COS7 lysate, primary screen (AID 1124).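 Note: lysate comes from COS7 cells expressing LAP1 and is applied at 0.3 µg/mL; score merges spot fluorescence near 667 nm with signal-to-noise over triplicate slides.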 The following applies: probe aLAP1, fluorescence, higher = more signal.
The next test deals with Sam68 (KHDRBS1). Kind of test: compounds binding KHDRBS1 protein – biochemical, small-molecule microarray, 635 nm fluorescence, primary screen (AID 1125).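 Note: score merges 667 nm channel intensity with signal to noise over triplicate slides.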 The following applies: higher = more signal.
For test [17], the system named is Chordin-like protein 2 (CHRDL2). Kind of test: compounds binding chordin-like 2 – biochemical, small-molecule microarray, 635 nm fluorescence, primary screen (AID 1126).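 Note: printed compound slides probed with Chrdl2 protein at 4 µg/mL for 1 h at 4 C; score merges 667 nm emission intensity with signal to noise over three replicate slides.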 The following applies: fluorescence 635 nm, higher = more signal.
Test [18] deals with Concanavalin-A (Canavalia ensiformis) (UniProt P02866). Kind of test: compounds binding concanavalin A lectin – biochemical, small-molecule microarray, Alexa647 label, 635 nm, artefact control for SMM control protein annotation, primary screen (AID 1127).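 Note: z combines 667 nm emission intensity with signal-to-noise across three replicate slides.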 As to conditions: ConA-A647 binding fluorescence, higher = more signal.
Concanavalin-A (Canavalia ensiformis), sequence (P02866 whole entry, looked up): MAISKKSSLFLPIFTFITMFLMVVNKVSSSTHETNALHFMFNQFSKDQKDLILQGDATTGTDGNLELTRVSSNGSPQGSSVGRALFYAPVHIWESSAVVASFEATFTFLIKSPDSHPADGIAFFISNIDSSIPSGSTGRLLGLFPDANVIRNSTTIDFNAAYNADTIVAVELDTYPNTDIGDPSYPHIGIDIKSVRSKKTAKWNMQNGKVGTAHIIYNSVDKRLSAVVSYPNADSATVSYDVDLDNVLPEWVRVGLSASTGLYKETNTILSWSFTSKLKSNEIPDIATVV

Active and inactive are the calls of the source.

Alpha-bungarotoxin (Bungarus multicinctus), sequence (P60615 whole entry, looked up): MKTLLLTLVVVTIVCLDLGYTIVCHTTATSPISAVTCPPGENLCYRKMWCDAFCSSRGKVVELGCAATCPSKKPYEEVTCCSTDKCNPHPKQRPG
Left-right determination factor 2 (Homo sapiens), sequence (O00292 whole entry, looked up): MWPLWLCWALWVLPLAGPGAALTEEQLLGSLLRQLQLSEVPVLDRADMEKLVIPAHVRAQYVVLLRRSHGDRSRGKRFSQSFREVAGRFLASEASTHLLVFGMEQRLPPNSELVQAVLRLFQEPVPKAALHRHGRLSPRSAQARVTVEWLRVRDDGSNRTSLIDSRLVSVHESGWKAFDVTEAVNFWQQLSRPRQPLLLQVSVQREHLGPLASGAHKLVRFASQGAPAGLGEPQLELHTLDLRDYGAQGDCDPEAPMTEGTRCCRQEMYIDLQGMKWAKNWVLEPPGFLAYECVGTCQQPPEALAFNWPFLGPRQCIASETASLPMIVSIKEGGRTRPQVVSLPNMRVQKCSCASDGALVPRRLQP
Albumin (Bos taurus), sequence (P02769 whole entry, looked up): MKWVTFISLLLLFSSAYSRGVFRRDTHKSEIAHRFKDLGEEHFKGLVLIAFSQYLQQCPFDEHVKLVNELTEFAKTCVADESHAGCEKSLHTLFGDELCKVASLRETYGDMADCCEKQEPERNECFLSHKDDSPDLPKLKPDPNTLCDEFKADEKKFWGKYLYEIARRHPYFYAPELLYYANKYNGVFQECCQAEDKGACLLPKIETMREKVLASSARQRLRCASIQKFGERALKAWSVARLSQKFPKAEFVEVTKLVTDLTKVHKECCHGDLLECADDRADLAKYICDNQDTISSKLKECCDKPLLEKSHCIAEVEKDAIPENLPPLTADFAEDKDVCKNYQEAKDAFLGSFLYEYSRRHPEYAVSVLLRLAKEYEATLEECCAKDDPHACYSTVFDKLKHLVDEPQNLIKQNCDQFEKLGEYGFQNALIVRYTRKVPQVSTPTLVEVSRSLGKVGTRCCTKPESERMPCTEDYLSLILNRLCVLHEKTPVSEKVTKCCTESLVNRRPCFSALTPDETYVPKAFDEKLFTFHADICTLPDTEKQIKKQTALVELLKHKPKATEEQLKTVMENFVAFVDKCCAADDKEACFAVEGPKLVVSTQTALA

`COCCCNC(=O)[C@]1(CCS(=O)(=O)c2ccccc2)N=C(c2ccc(OCCCO)cc2)O[C@@H]1c1ccccc1`: the composite z-score in test [1] is 1.11; in [3] it was 0.494; in test [4] it was 1.62; in test [5], 0.214; in test [6], 0.0179; in test [7] it was -0.161. Besides, the composite z-score in test [8] was -0.315; in [9], 1.8; in test [10] it was 1.5; in the test with Albumin (Bos taurus) it was 0.88; in test [12], 0.558; in test [13], 0.284. The composite z-score in test [14] is 0.751; in [15], 2.99; in test [16] it was 1.75; in the test with Sam68 (KHDRBS1), 1.3; in [17], 0.0923; in [18], 1.1. Also, the z-score in test [2] was -0.995. In [11], the composite Z-score was -0.263 (inactive).
Consider `CC(=O)NCCCC[C@@H]1NC(=O)[C@H]2C[C@@H](C(=O)NCCCCCN)[C@@H](c3cccc(OCCO)c3)N2C1=O`, for which the composite z-score is 0.783 in [1]; 0.0306 in [3]; 1.27 in test [4]; 1.35 in test [5]; -0.0403 in test [6]; -0.0119 in [7]. Moreover, the composite z-score in test [8] was -0.392; in test [9] it was 0.718; in test [10], 1.82; with Albumin (Bos taurus), 0.796; in test [12], 0.0493; in test [13], -0.0878. The composite z-score amounted to 0.715 in test [14]; 0.898 in test [15]; 0.2 in test [16]; 0.993 in the test on Sam68 (KHDRBS1); 0.218 in [17]; 1.2 in test [18]. For the same compound, the z-score in test [2] stood at 0.572. For the same compound, in [11], the composite Z-score is -0.306 (inactive).
As for `C=CCOC(=O)[C@H]1[C@@H]2C(=O)O[C@@H](c3ccccc3)[C@@H](c3ccccc3)N2[C@@H](c2ccc(OCCOC(=O)[C@H]3C[C@H]4C(=O)N[C@@H](CCCCN(C)C)C(=O)N4[C@H]3c3ccc(O)cc3)cc2)[C@]12C(=O)Nc1ccccc12`, the composite z-score is 1.36 in [1]; 0.823 in test [3]; 0.724 in test [4]; -0.707 in [5]; -0.0539 in [6]; -0.157 in [7]. Also, the composite z-score in [8] is -0.206; in [9] it was 0.876; in [10] it was 0.0397; with Albumin (Bos taurus) it was -0.144; in [12] it was 0.272; in test [13], -0.185. Moreover, the composite z-score worked out at 0.415 in [14]; 1.48 in [15]; 0.0568 in test [16]; 1.29 in the test with Sam68 (KHDRBS1); 1.21 in [17]; 1.1 in test [18]. Besides, in test [2], the z-score is -0.917. Besides, the composite Z-score in test [11] was -0.168 (inactive).
Turning to `CCCCCCCCCCC(O)C1C=CC2C(=O)NC(=O)C2N1Nc1ccccn1` (stereo not given), the composite z-score was 1.08 in test [1]; -0.765 in test [3]; 1.4 in test [4]; 0.945 in test [5]; -0.0566 in test [6]; 0.337 in test [7]. The composite z-score in test [8] was 1.7; in test [9], -0.0182; in test [10], 0.217; in the test with Albumin (Bos taurus) it was 0.616; in test [12] it was 0.0159; in test [13], 0.0118. Further, the composite z-score in test [14] is 0.287; in test [15] it was 1.85; in [16], -0.0065; with Sam68 (KHDRBS1), -0.182; in test [17] it was -0.9; in [18], 0.709. The compound also returned a z-score in test [2] of -2.64. In addition, in test [11], the composite Z-score was -0.118 (inactive).
As for `C=CCNC(=O)[C@H]1[C@@H]2C(=O)O[C@@H](c3ccccc3)[C@@H](c3ccccc3)N2[C@@H](c2ccc(O)cc2)[C@]12C(=O)N(C(=O)OCCOC)c1ccc(C#CC3(O)CCCCCC3)cc12`, the composite z-score in test [1] is 0.739; in test [3] it was -0.326; in [4], 0.487; in [5], 0.205; in [6], -0.0445; in test [7], 0.0469. The composite z-score in test [8] is 0.268; in test [9] it was 1.16; in [10] it was 1.2; with Albumin (Bos taurus), 0.624; in test [12], 0.207; in test [13] it was -0.0519. The composite z-score is 0.39 in [14]; 1.08 in test [15]; -0.0714 in test [16]; 1.23 in the test on Sam68 (KHDRBS1); -0.233 in test [17]; 0.915 in test [18]. The compound further displayed a z-score in [2] of -0.302. In test [11], the composite Z-score is 0.282 (inactive).
